Holding throughout (test): NCI-60 one-dose screen, 48 h (100 = growth as untreated, 0 = no growth, -100 = all killed)
Common to all, as to settings: 10 µM unless noted

In test [1] the test system is NCI-H23 lung.
Test [2] concerns NCI-H226 lung.
In test [3] the test system is NCI-H322M lung.
Test [4] relates to HOP-62 NSCLC.
For test [5], the system named is NCI-H460 lung.
The test system of test [6] is HOP-92 NSCLC.
The test system of test [7] is NCI-H522 lung.
Test [8] has as its system A549/ATCC NSCLC.
Test [9] concerns 786-0 renal.
Test [10] concerns COLO 205 colon.
In test [11] the test system is DU-145 prostate.
In test [12] the test system is K-562 leukemia.
Test [13] concerns MALME-3M melanoma.
The subject of test [14] is MDA-MB-231 breast.
For test [15], the system named is RXF 393 renal.
The subject of test [16] is SF-268 CNS.
The test system of test [17] is SF-295 CNS.
For test [18], the system named is SF-539 CNS.
In test [19] the test system is UACC-257 melanoma.
Test [20] concerns M14 melanoma.

The panel holds about 83,000 compounds, 20% with a hit somewhere; the sample as a whole holds those more often.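 The endpoint reported here, percent growth, reads 100 for growth as untreated, 0 for no net growth and -100 for all cells dead.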 A number with no mark means an inactive call. Activity calls are given as the source filed them. The calls were made as follows: active = growth percent below 10; inactive = the rest.

Regarding `CC(C)(C)OC(=O)N1CCN(c2ccc(N)cc2)C(=O)C1`, the growth in test [1] was 97.7%; in test [2], 100%; in test [3] it was 107%; in test [4] it was 106%; in test [5], 111%; in test [6], 127%. Further, the growth in test [7] is 107%; in test [8], 104%; in test [9] it was 100%; in test [10], 113%; in test [11], 115%; in test [12] it was 99.9%. Also, the growth in [13] was 106%; in [14] it was 98.8%; in test [15], 110%; in test [16], 103%; in test [17], 98.2%; in test [18], 107%. The growth in test [19] is 107%; in [20], 101%.
For the compound `CCCCCCCCOc1ccc(/C=N/Nc2cc(C)nc3ccc(Cl)cc23)cc1`, the growth in test [1] was 65.2%; in test [2] it was 87.2%; in [3], 42.2%; in [4], -46.5% (active); in test [5], -63.4% (active); in test [6], 67.3%. Further, the growth is -56.7% (active) in [7]; -37.3% (active) in test [8]; -94% (active) in [9]; -36.2% (active) in test [10]; -87.3% (active) in [11]; -52.6% (active) in [12]. Further, the growth in [13] is 91%; in [14], -59.3% (active); in [15], -68.9% (active); in [16], 104%; in [17], -72.8% (active); in test [18], -81% (active). Besides, the growth is 116% in test [19] and 87.7% in [20].
For `C=C(C)[C@@H]1CC[C@]2(CO)CC[C@]3(C)[C@H](CC[C@@H]4[C@@]5(C)CCCNC(C)(C)[C@@H]5CC[C@]43C)[C@@H]12`, the growth in test [1] was 62.6%; in test [2], 84.4%; in test [3], 69.8%; in test [4] it was 79%; in test [5], -54.4% (active); in [6] it was 82%. The growth in [7] is 64.2%; in [8], 44.9%; in [9], 30.2%; in test [10], -63.5% (active); in test [11], 49.5%; in test [12], -26.6% (active). Also, the growth in test [13] is -65.4% (active); in [14] it was 46.8%; in test [15], 48.4%; in test [16] it was 61.2%; in [17], 40.4%; in [18], 34.3%. Also, the growth in test [19] was -8.72% (active); in [20], -49.8% (active).
For the compound `COc1ccc(CC(C)=C(c2ccc(OCCN(C)C)cc2)c2ccc(OCCN(C)C)cc2)cc1`, the growth in test [1] is 89.3%; in test [2] it was 88.9%; in test [3] it was 85.8%; in test [4], 82.6%; in [5] it was 79.6%; in test [6] it was 37.1%. Besides, the growth was 79.5% in [7]; 77.1% in test [8]; 68.1% in test [9]; 67.3% in test [10]; 83.1% in test [11]; -28.1% (active) in test [12]. Besides, the growth in test [13] is 96%; in test [14] it was 39%; in [15], 74.2%; in test [16], 82.7%; in [17], 67.3%; in test [18], 81.7%. The growth in test [19] was 92.7%; in test [20], -39.7% (active).
For the compound `CCCCCN1C=C/C(=C\C(=O)N(C)c2ccc(Br)cc2)c2ccccc21`, the growth in test [1] was 87.3%; in test [2] it was 86.3%; in [3] it was 98.8%; in [4] it was 94.5%; in test [5], 105%; in test [6], 82.7%. Moreover, the growth was 82.1% in test [7]; 95.2% in [8]; 98% in test [9]; 108% in [10]; 104% in test [11]; 76.5% in test [12]. Besides, the growth in [13] was 96.9%; in test [14], 101%; in test [15], 92.9%; in test [16], 96.2%; in [17], 99.2%; in test [18], 102%. Moreover, the growth in test [19] was 95.1%; in test [20] it was 104%.
`COc1ccc2c(c1)c(CC(=O)NCCOCCOCC(=O)Nc1ccc(OC)c(C(N)=O)c1O)c(C)n2C(=O)c1ccc(Cl)cc1`: the growth in [1] is 90.1%; in [2], 91.5%; in test [3], 92.7%; in test [4] it was 88.8%; in test [5] it was 101%; in [6], 91.3%. In addition, the growth in [7] was 81.3%; in test [8], 85.7%; in [9], 73.8%; in [10], 109%; in [11], 107%; in test [12] it was 91.5%. The growth is 118% in test [13]; 92% in test [14]; 92.9% in test [15]; 88.9% in test [16]; 93.8% in test [17]; 99.9% in test [18]. Moreover, the growth in test [19] is 113%; in test [20] it was 98.3%.
As to `Nc1c(C(=O)Nc2ccc(Cl)cc2)cc(-c2nc3ccccc3s2)c(=O)n1NS(=O)(=O)c1ccc(Cl)cc1`, the growth in [1] was 92.7%; in test [2], 86.4%; in test [3] it was 93.8%; in test [4], 102%; in test [5] it was 106%; in test [6], 96.2%. Also, the growth in [7] is 91.3%; in [8], 104%; in [9], 101%; in [10] it was 105%; in [11], 107%; in test [12], 95.7%. The growth is 107% in test [13]; 94.1% in test [14]; 104% in [15]; 96.7% in test [16]; 98.4% in test [17]; 102% in test [18]. In addition, the figures for the growth in test [19] and in [20] were 104% and 98.2%, respectively.
Turning to `CN1CCN(CC#CCNC(=O)[C@]23CCC(C)(C)C[C@H]2C2=CC[C@@H]4[C@@]5(C)Cc6c([nH]c7ccccc67)C(C)(C)[C@@H]5CC[C@@]4(C)[C@]2(C)CC3)CC1`, the growth in test [1] is 95.8%; in test [2] it was 93.9%; in test [3], 88.7%; in test [4] it was 91.9%; in test [5], -25.3% (active); in test [6], 52.7%. For the same compound, the growth in [7] is 67%; in test [8] it was 52.8%; in test [9], 64.5%; in test [10], 51.2%; in test [11], 61.9%; in [12] it was 1.31% (active). Further, the growth in [13] is 26.6%; in test [14], 74.1%; in test [15], 66.5%; in [16] it was 70%; in [17] it was 108%; in [18] it was 82.6%. For the same compound, the growth in [19] was 82.2%; in test [20], 51.5%.

For the origin of these results see PubChem BioAssay (NCI).
